Measurements: PubChem BioAssay AID995 (National Center for Advancing Translational Sciences (NCATS), 2007)
Out of some 72,000 compounds screened, about 710 (0.99%) were called active. Inconclusive results (about 7%) are left out. Calls come from the whole dose curve; as a rule, active = well fitted inhibition curve with a large enough effect; inconclusive = small, poorly fitted or top-dose-only effect; inactive = no such curve, though single readings can be large or run the other way. Only a selection was taken, and actives are over-represented in it overall.

Experiment: qHTS Assay for Inhibitors of the ERK Signaling Pathway using a Homogeneous Screening Assay; note: nearly all actives have a fitted effect of over 55% in size
Settings: HEK293-V1b, vasopressin-stimulated pERK AlphaScreen; series mostly up to 57.5 µM; activity, negative = inhibition: at the top concentration
From the text: qHTS Assay for Inhibitors of the ERK Signaling Pathway using a Homogeneous Screening Assay; note: nearly all actives have a fitted effect of over 55% in size
NIH Chemical Genomics Center [NCGC]
NIH Molecular Libraries Screening Centers Network [MLSCN]
Assay Submitter (PI): Dr. Wei Zheng, NCGC/NIH
The Ras/extracellular-signal-regulated kinase (ERK) mitogen activated protein (MAP) kinase signaling pathway (ERK1/2 cascade) plays is a key role in transmitting signals from the cell surface to the nucleus (Nishida and Gotoh 1993; Chang and Karin, 2001). The cascade is initiated by the small G-protein Ras, which recruits Raf […], where activation occurs. Alternatively, this pathway can be activated by elevating intracellular cAMP.
Activation of the ERK pathway is essential in increased cell division and cell survival. Sustained and constitutive activation of the ERK pathway, however, has been linked to uncontrolled cell proliferation, increased cell survival, and tumor progression. Thus, the ERK has been as an attractive target for cancer chemotherapy in the past few years (Sebolt-Leopold and Herrera, 2004). Given its physiological and pathological importance, assessment of ERK phosphorylation has been broadly performed in both basic research and drug discovery. Most assays for the measurement of ERK phosphorylation use the antibody-based detection methods, such as western blot and ELISA. These assays require multiple reagent additions with cell wash steps and are not suitable for high throughout screening.
The current cell-based ERK phosphorylation assay was performed using AlphaScreen platform. AlphaScreen is a two bead-based proximity-dependent chemical energy transfer luminescent assay platform. The assay reagents (ERK SureFire(TM) kit) were supplied from TGR BioSciences (Australia). In the presence of specific antibodies, phosphorylated ERK will bring "donor" and "acceptor" beads to a proximity range (<200 nm), and subsequently lead a chemical luminescent reaction upon exciting donor beads with 680 nm laser. To exclude the assay-related false positives, we used a biotinylated rabbit IgG to perform counter-screen. The biotinylated antibody mimics the phosphorylated ERK1/2 for bringing streptavidin coated beads and protein-A coated beads to a proximity range for the AlphaScreen detection.
NCGC Assay Protocol Summary:
HEK293 cells stably expressing type-1 vasopressin receptor (V1b) were maintained in DMEM medium (Invitrogen, Carlsbad, CA) at 37C under a humidified atmosphere containing 5% CO2 and 95% air. The medium contained 10% FBS, 2 mM L-glutamine, non-essential amino acid, pyruvate and 50 U/ml penicillin and 50 ug/ml streptomycin (Invitrogen). The aliquots of frozen cells were stored at -135C and used for the compound screening. All compounds were screened as titrations from 0.6 nM to 46 uM final concentration. Vasopressin was used to stimulate the ERK phosphorylation pathway. The ERK phosphorylation in cells was determined using an AlphaScreen assay kit provided by PerkinElmer. Data were normalized to the controls for basal activity (DMSO only) and 100% activation (25 nM vasopressin). AC50 values were determined from concentration-response data modeled with the standard Hill equation.
(1) Seed 4 ul/well of resuspended frozen HEK293 cells containing 2000 cells in white 1536-well plates for overnight with 1% FBS at 37C under a humidified atmosphere containing 5% CO2 and 95% air.
(2) Add 23 nL compounds in DMSO solution. The final titration was 0.6 nM to 46 uM.
(3) Incubate at 37C for 30 min.
(4) Dispense 0.5uL vasopressin (25 nM in final)
(5) Incubate at 37C for 5 min.
(6) Dispense 0.5uL of 1:2 diluted 5x lysis buffer.
(7) Incubate at 37C for 10 min.
(8) Dispense 1.5uL of mixture of activation buffer and reaction buffer with AlphaScreen beads (streptavidin donor beads and protein-A acceptor beads, 10 ng/well for each).
(9) Incubate at room temperature for 5 hr.
(10) Detect the assay plate in an EnVision plate reader (PerkinElmer) using the AlphaScreen detection mode.
[…]
% is set by controls: 0 for no effect and ±100 for the full control effect; potency is the fitted concentration of half-maximal effect.

activity, negative = inhibition, inactive:
COc1ccc(OC)c(NC(=O)CSc2nc(N)c(-c3ccccc3)c(=O)[nH]2)c1 -26.5%
CO[C@H]1COC(=O)C/C=C\[C@H](C)COC(=O)[C@@H](OCc2ccccc2)/C=C\[C@@H]1C 0.999% [at 11.5 µM]
Cn1c(N)c(C(=O)COC(=O)c2cc(C(F)(F)F)nc3c(C(F)(F)F)cccc23)c(=O)n(C)c1=O -13.9%
N#C/C(=C\c1ccc(O)c(O)c1)C(N)=O -23.1%
O=C(O)C(O)[C@@](O)(Cc1ccc(O)cc1)C(=O)O (stereo partly drawn) -28%
COc1ccc(CCC(=O)c2c(O)cc(OC3OC(CO)C(O)C(O)C3O[C@@H]3OC(C)C(O)C(O)C3O)cc2O)cc1O (stereo partly drawn) 5.82%
Clc1ccc(C2[C@H]3CN(CC4CCCCC4)[C@H](c4ccccc4)C34CC2(c2cccnc2)C4)cn1 (stereo partly drawn) -11.5%
COC(=O)[C@@H]1C[C@@]2(O)[C@H](O)[C@H](O)[C@H](O)C[C@H]2N1CC1CCCCC1 15.9%
CCCN(C/C=C\I)[C@@H]1CCc2cccc(O)c2C1 -3.23%
N#Cc1cccc(-c2ccc3ncnc(NCc4cccs4)c3c2)c1 -25.3%
COc1ccccc1-c1nnc(SCC(=O)N2CC(C)CC(C)C2)o1 (stereo not drawn) 14.3%
Nc1ncn(C2OC(CO)C(O)C2O)c(=O)n1 (stereo not drawn) 15.1%
CC(C)CO/N=C1/C[C@@H](O)[C@@H](O)[C@@H]2[C@@H]3C(=O)N(C[C@@H]4CCCO4)C(=O)[C@H]3CC[C@@H]12 8.6% [at 11.5 µM]
O=C(Nc1c[nH]c(=O)[nH]c1=O)Oc1ccccc1 -1.65% [at 11.5 µM]
CC(=O)OCC(=O)[C@@]1(O)CCC2C3CCC4=CC(=O)CC[C@]4(C)C3C(=O)C[C@]21C (stereo partly drawn) 9.79%
COCCn1c(=O)c(CCc2ccccc2)nc2cnc(N3CCNCC3)nc21 -17.1%
Cc1ccnc(N2CCC(C(=O)NC3CCCCCC3)CC2)n1 -0.296%
C#CCCCCCCCCCCCCCCCC(=O)O 9.99%
O=C(O)c1nn(-c2ccc(Cl)cc2)c2c1C(=O)c1ccccc1C2=O -10.9% [at 11.5 µM]
Oc1ccccc1CNCc1ccccc1O 19.3% [at 11.5 µM]
COc1ccc(CC(=O)Nc2ccc(-c3nnc(-c4ccccc4)o3)cc2)cc1 -10.7%
CCCCNc1nc(C)nc2c1nc(-c1ccccc1)n2CCCCN(CC)CC -1.2%
CC1CC[C@@]23CCC4(C)[C@@]5(C)CCC6C(C)(C)C(O)CC[C@@]6(C)C5C=C[C@@]4(OC2=O)C3C1C (stereo partly drawn) 10.4%
Cc1nc2nc(SCC(=O)NCc3ccco3)nn2c(C)c1Cc1ccccc1 21.2%
COc1cccc(Cn2c(=O)cnc3cncnc32)c1 -9.52%
C=CCn1c(CSc2nc3ccccc3s2)nnc1SCC(=O)NCc1ccco1 -9.42%
Fc1cccc(/C=N\N=C/c2cccc(F)c2)c1 33.7%
COC(=O)[C@@]1(Cc2ccc(F)cc2)[C@H]2c3cc(C(=O)N4CCCC4)n(Cc4ccc(OC(F)(F)F)cc4)c3C[C@H]2CN1C(=O)c1ccccc1 4.38%
Clc1ccc(C=Nc2ccc3c(c2)Cc2ccccc2-3)c(Cl)c1 9.67% [at 11.5 µM]
COC(=O)C1C(=O)c2c([nH]c(C(=O)OCCSC)c2C)CC1C (stereo not drawn) -19.7%
CCC(C)(C)N=C(NC#N)Nc1cccnc1 -7.8%
O=C(c1ccco1)N1CCC2(CC1)CN(c1ncccn1)C2 21%
Cc1ccc(OCC(=O)Nc2ccc(-c3nnc(-c4ccco4)o3)cc2)cc1 -15.2%
CCN1CCCC1CNc1ncnc2c1[nH]c1ccc(F)cc12 (stereo not drawn) -11.8%
CCn1c(SCC(=O)Nc2nc3ccc(OC)cc3s2)nnc1-c1ccoc1C 0.587%
Nc1nc2nc(Cl)[nH]c2c(=O)[nH]1 19.7%
COc1cc(OC)c2c(c1Cl)OC1(C2=O)C(O)=CC(=O)CC1C (stereo not drawn) -7.62%
CCCOC(=O)C1=C(C)NC2=C(C(=O)C(C(=O)OC)C(C)C2)C1c1ccc(N(C)C)cc1 (stereo not drawn) -12.3%
CCC[C@@H]1C[C@@]1(CCC)C(NS(=O)(=O)c1cccc2cccnc12)c1ccc(Cl)cc1 (stereo partly drawn) 27.7%
CCC1=C(OC(=O)N(CC)CC)N2C(=O)OC(=NCCc3c[nH]c4ccccc34)[C@]2(C)[C@H]2C1=CC[C@H]1C(=O)N(CC)C(=O)[C@H]12 -0.77%
CC(C)C1=CC2=CC[C@@H]3[C@](C)(CO)CCC[C@]3(C)C2CC1 (stereo partly drawn) 17.2%
Cc1c(C)c2c(c(C)c1O)CC[C@@](C)(CN1CCN(c3cc(N4CCCC4)nc(N4CCCC4)n3)CC1)O2 -2.07%
O=C(O)c1ccc(C(=O)c2ccccc2C(=O)O)cc1C(=O)O 14.2% [at 11.5 µM]
CC1(C)OC2CC(=O)OC[C@@]23C1CC(=O)[C@]1(C)C3CC[C@@]2(C)C(c3ccoc3)OC(=O)C3O[C@@]321 (stereo partly drawn) 5.86%
CCn1c(COc2ccc(OC)cc2)nnc1SCC(=O)Nc1cc(OC)ccc1OC -28%
Nc1nc(N)c2[nH]c(CNc3ccc(C(=O)O)cc3)nc2n1 -2.04% [at 11.5 µM]
CC1(C)SC2C(NC(=O)COc3ccccc3)C(=O)N2C1C(=O)O (stereo not drawn) 5.65%
COC(=O)[C@@H]1C[C@@]2(O)[C@H](O)[C@H](O)[C@H](O)C[C@H]2N1Cc1ccc(C)s1 19.5%
COC(=O)c1ccc(C23CC4(C2)[C@H](CN(Cc2cccnc2)[C@@H]4c2ccccc2)C3c2ccc(Cl)nc2)cc1 (stereo partly drawn) -2.78%
C=C(C)C1CC=C(CO)CC1 (stereo not drawn) 22.5%
COC(=O)[C@@H]1C[C@@]2(O)[C@H](O)[C@H](O)[C@H](O)C[C@H]2N1Cc1ccc(C(C)(C)C)cc1 -2.93%
FC(F)(F)c1ccccc1-c1cc(NCc2ccccc2)ncn1 -10.7%
O=C(Oc1cc(OC(=O)c2ccccc2)c2c(c1)OC(c1ccc(OC(=O)c3ccccc3)c(OC(=O)c3ccccc3)c1)[C@@H](OC(=O)c1ccccc1)C2)c1ccccc1 (stereo partly drawn) 0.548%
Cc1ccc(S(=O)(=O)Nc2ccc3ncccc3c2)cc1 -12.7%
O=C(Nc1ccccc1)N[C@H]1C[C@H](C(=O)O)Nc2cc(Cl)cc(Cl)c21 -10.9%
CC1(C)SC2c3ccccc3C(=O)N2[C@@H]1C(=O)NCc1ccco1 (stereo partly drawn) -7.78%
Cc1noc(C)c1-c1nc(Nc2ccccc2)c2ccccc2n1 -25.9%
CC1(C)OC2CC3C4CCC5=CC(=O)CCC5(C)C4(F)C(O)CC3(C)[C@]2(C(=O)CCl)O1 (stereo partly drawn) 5.45%
O=C(c1ccco1)N1CCN(C(=O)C2CC(c3ccc(F)cc3)=NO2)CC1 (stereo not drawn) 21.8%
CC(C)=CCC/C(C)=C/CO/N=C1/C[C@@H](O)[C@@H](O)[C@@H]2[C@@H]3C(=O)N(C(C)(C)C)C(=O)[C@H]3CC[C@H]12 7.53% [at 11.5 µM]
O=c1c(CCc2ccccc2)nc2cnc(N3CCNCC3)nc2n1Cc1cccs1 -19%
N[C@H](C(=O)O)c1ccc(C(=O)O)c(O)c1 -22.7%
C=CCOC(=O)C(C(C)=O)C(NC(=O)OC)c1ccccc1 (stereo not drawn) 29.5% [at 11.5 µM]
S=c1c2[nH]cnc2ncn1CCSc1ncnc2nc[nH]c12 -0.588% [at 11.5 µM]
COc1ccccc1-c1nnc(SCC(=O)Nc2cc(C)on2)o1 -0.126%
c1nc(COc2nsnc2N2CCOCC2)cs1 -25.1%
C=CC(=C)CCC=C(C)C 8.05%
O=C(O)C1CCN(c2ncnc3ccc(-c4ccccc4C(F)(F)F)cc23)CC1 -10.5%
CCOc1ccccc1-n1c(SCC(=O)NCc2ccco2)nnc1-c1ccncc1 -1.62%
CC1(C)OC(C(O)(c2ccccc2)c2ccccc2)C(C(O)(c2ccccc2)c2ccccc2)O1 (stereo not drawn) 31.6% [at 11.5 µM]
CCCn1c(-c2ccc(F)cc2)nc2c(NCC3CCCN3CC)nc(C)nc21 (stereo not drawn) -24.4%
Cc1cc(C)cc(N)c1 7.96%
Cn1cccc1C(=O)N1CCC2(CC1)CN(c1cccc(-c3ccccc3)c1)C2 -29.8%
Cn1nnnc1SCC(=O)N1CCN(C(c2ccccc2)c2ccccc2)CC1 2.32%
Cc1cnc(CNc2cc(-c3c(C)noc3C)ncn2)cn1 1.75%
CC(=O)Oc1c2c(c3c(c1CC=C(C)C)O[C@@]14C(=CC5CC1C(C)(C)OC4(C/C=C(\C)C(=O)O)C5=O)C3=O)OC(C)(CCC=C(C)C)C=C2 (stereo partly drawn) -10.8%
O=C(c1csnn1)N1CCC2(CCN(Cc3nccs3)CC2)CC1 10.9%
CC(=O)O[C@]1(C(C)=O)CC[C@@H]2[C@@H]3C=C(C)C4=CC(=O)CC[C@@]4(C)[C@H]3CC[C@]21C 35.5% [at 25.7 µM]
COc1ccc(-c2nc(SCC(=O)N3CCOCC3)n[nH]2)cc1 -13.4%
COc1cc(-c2nn3c(-c4cccc(C)c4)nnc3s2)cc(OC)c1OC -16.6%
C[C@@H]1O[C@@H](OC[C@H]2O[C@@H](Oc3c(-c4cccc(O)c4O)oc4cc(O)cc(O)c4c3=O)[C@H](O)[C@@H](O)[C@@H]2O)[C@H](O)[C@H](O)[C@H]1O -17.5%

Potency, active:
O=C(CCc1ccccc1)Nc1cccc(-c2nnc(-c3ccco3)o2)c1 25.1 µM
Cc1ccnc(-n2sc3ccccc3c2=O)n1 39.8 µM
COc1ccccc1-c1nnc(SCC(=O)Nc2ccccc2)o1 25.1 µM
COc1ccc(-c2nn3c(-c4ccccc4)nnc3s2)cc1OC 7.94 µM
c1ccc(COc2nsnc2N2CCOCC2)cc1 25.1 µM
Cc1cc(/C=N/n2cnnc2)c(C)n1-c1ccc2ncccc2c1 15.8 µM
O=C1c2ccccc2C(Nc2ccc3c(c2)OCCO3)N1Cc1ccco1 (stereo not drawn) 25.1 µM
Cc1ccc(-c2nn(CC(C)(C)C)c3ncnc(N)c23)cc1 7.94 µM
Cn1nnnc1SCC(=O)N1CCN(Cc2ccccc2)CC1 31.6 µM

Potency, inactive:
COC(=O)[C@H]1[C@H]2C[C@H]3c4[nH]c5ccccc5c4CCN3C[C@@H]2CC[C@@H]1O
CC(C)NC[C@H](O)c1ccc2ccccc2c1
Cc1ccc(/C(=C/CN2CCCC2)c2ccccn2)cc1
